Here are results for 23 compounds from PubChem BioAssay (NCATS).

Records with an inconclusive call do not appear. Unmarked numbers belong to inactive results. Active and inactive are the calls of the source. Unless noted, calls come from the whole dose curve; as a rule, active = well fitted curve in the direction sought with a large enough effect; inconclusive = small, poorly fitted or top-dose-only effect, or another doubt; inactive = no such curve, though single readings can be large; an effect the other way counts as inactive or inconclusive.

Assay [1] addresses Voltage-gated inwardly rectifying potassium channel KCNH2 (Homo sapiens) (UniProt Q12809). Put plainly: qHTS Assay for Small Molecule Inhibitors of the Human hERG Channel Activity (AID 588834).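 Note: lower thallium flux fluorescence means stronger hERG block; nearly all actives have a fitted effect of over 50% in size.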 Note: potency is the fitted concentration of half-maximal effect. The procedure, abridged: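 Homogeneous FluxOR thallium flux assay using hERG-expressing U2OS cells (BacMam). Compound treatment about 10 minutes preceded stimulation; reduced fluorescence taken as channel block.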

For assay [2], the target named is Luciferin 4-monooxygenase (Photinus pyralis) (UniProt P08659). Put plainly: Biochemical firefly luciferase enzyme assay for NPC (AID 624030). Note: nearly all actives have a fitted effect of over 70% in size. Note: potency is the fitted concentration of half-maximal effect. Put shortly: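 Direct inhibition of firefly luciferase enzyme (10 nM final, 50 mM Tris Acetate) assessed by luminescence within 5 minutes. Percent activity scaled between DMSO and PTC124 positive control, with concentration-effect curves classified by fit quality and response.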

Assay [3] in a line: S16 Schwann cell viability assay (CellTiter-Glo assay) (AID 624031). Note: nearly all actives have a fitted effect of over 70% in size. Note: potency is the fitted concentration of half-maximal effect. Put shortly:
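Untransfected S16 rat Schwann cells; compound 24 h, 37 °C/5% CO2; CellTiter-Glo ATP luminescence. % activity vs no-cell wells and DMSO controls (0%); concentration-effect curves classed by r2, response magnitude, activity.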
In general terms: In ATP-based viability assays light output follows the ATP content of the culture.

Assay [4] can be described thus: S16 Schwann cell PMP22 intronic element firefly luciferase assay (AID 624032). Note: nearly all actives have a fitted effect of over 30% in size. Note: potency is the fitted concentration of half-maximal effect. The procedure, abridged:
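Luciferase reporter of PMP22 intronic-element expression in stably transfected S16 rat Schwann cells, read by ONE-Glo luminescence after 24 h compound exposure at 37 C. Activity scaled between DMSO (0%) and positive-control PTC124; concentration-effect curves quality-classified.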

Assay [5] is described as follows: S16 Schwann cell PMP22 intronic element beta-lactamase assay (AID 624044; calls by dose curve;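 note: 0% = DMSO and -100% = potassium clavulanate positive control; nearly all actives have a fitted effect of over 15% in size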). The note with it: S16 rat Schwann cells, PMP22 element beta-lactamase FRET, 24 h; ratio activity, negative = inhibition: at 38.3 µM (top of the series) unless noted. The procedure, abridged:
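Beta-lactamase reporter under a PMP22 intronic regulatory element in stable S16 rat Schwann cells; 24 h compound exposure. 460 nm blue signal normalized between DMSO (0%) and potassium clavulanate, with 535 nm FRET tracking viability; curves classed by r2 and response.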

Sequence of Luciferin 4-monooxygenase (Photinus pyralis) (P08659 whole entry, looked up): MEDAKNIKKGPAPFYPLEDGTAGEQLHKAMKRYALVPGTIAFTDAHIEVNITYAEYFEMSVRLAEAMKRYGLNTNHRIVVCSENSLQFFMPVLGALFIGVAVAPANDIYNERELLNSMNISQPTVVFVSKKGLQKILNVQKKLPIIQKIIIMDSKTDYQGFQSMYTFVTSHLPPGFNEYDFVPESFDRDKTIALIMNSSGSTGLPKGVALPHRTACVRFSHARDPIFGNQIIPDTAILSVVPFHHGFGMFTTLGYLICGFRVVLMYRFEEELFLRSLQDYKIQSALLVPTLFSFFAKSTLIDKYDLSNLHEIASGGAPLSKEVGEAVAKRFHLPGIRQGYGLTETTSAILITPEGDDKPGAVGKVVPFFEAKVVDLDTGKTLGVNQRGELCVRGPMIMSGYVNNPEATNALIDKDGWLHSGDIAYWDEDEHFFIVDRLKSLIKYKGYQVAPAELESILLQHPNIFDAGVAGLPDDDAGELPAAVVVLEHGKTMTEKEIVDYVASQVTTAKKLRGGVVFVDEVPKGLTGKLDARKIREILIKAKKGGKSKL
Sequence of Voltage-gated inwardly rectifying potassium channel KCNH2 (Homo sapiens) (Q12809 whole entry, looked up): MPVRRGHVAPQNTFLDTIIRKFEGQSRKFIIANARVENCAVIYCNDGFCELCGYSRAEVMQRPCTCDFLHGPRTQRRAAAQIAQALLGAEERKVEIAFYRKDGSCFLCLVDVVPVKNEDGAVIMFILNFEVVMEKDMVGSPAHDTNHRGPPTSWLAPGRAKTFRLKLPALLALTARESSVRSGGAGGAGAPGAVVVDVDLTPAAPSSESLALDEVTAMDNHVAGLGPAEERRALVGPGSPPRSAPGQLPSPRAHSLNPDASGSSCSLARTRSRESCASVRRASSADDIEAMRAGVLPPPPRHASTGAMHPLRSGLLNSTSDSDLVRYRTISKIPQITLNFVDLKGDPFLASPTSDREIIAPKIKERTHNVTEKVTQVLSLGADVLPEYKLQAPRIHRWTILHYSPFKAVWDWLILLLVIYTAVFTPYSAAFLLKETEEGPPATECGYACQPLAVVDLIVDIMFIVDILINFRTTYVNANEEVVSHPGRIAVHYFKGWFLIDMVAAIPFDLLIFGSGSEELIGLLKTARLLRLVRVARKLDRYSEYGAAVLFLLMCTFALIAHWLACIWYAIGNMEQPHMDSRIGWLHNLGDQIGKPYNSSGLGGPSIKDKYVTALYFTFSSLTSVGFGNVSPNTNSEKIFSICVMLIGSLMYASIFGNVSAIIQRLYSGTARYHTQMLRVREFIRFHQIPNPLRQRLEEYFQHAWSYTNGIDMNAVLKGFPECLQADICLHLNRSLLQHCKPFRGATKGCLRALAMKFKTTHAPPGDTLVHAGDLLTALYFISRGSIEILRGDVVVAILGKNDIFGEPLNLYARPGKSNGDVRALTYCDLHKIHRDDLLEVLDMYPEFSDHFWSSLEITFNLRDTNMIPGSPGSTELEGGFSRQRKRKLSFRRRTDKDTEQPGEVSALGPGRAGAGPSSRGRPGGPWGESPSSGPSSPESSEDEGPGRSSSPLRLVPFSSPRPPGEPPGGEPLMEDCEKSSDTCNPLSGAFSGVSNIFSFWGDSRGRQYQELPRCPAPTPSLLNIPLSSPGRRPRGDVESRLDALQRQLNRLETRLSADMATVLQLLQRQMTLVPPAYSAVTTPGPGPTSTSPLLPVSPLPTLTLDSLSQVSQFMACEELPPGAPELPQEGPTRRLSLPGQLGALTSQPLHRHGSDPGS

For `N=C(N)n1cccn1`, the Potency result in assay [1], in assay [2], in assay [3] and in assay [4] was “inactive” each time.
Take `CCCCC/C=C\C/C=C\C/C=C\CCCCC(=O)O`: the Potency entry in assay [1], in assay [2], in assay [3] and in assay [4] was “inactive” throughout. The ratio activity, negative = inhibition in assay [5] was -14.4%.
As to `O=C(CCCCCCCCCCCCC1CCCC1)Nc1ccc(S(=O)(=O)c2ccc(NC(=O)CCCCCCCCCCCCC3CCCC3)cc2)cc1`, the Potency entry in assay [1], in assay [2], in assay [3] and in assay [4] was “inactive” throughout. Moreover, the ratio activity, negative = inhibition in assay [5] is 4.78%.
For the compound `CC/C(=C(/CC)c1ccc(OP(=O)(O)O)cc1)c1ccc(OP(=O)(O)O)cc1`, the Potency result in assay [1], in assay [2], in assay [3] and in assay [4] was “inactive” each time. For the same compound, the ratio activity, negative = inhibition in assay [5] was 2.34%.
`CN[C@@H]1[C@H](O[C@H]2[C@H](O[C@H]3[C@H](O)[C@@H](O)[C@H](N=C(N)N)[C@@H](O)[C@@H]3N=C(N)N)O[C@@H](C)[C@]2(O)C=O)O[C@@H](CO)[C@H](O)[C@H]1O`: the Potency result in assay [1], in assay [2], in assay [3] and in assay [4] was “inactive” throughout. Besides, in assay [5], the ratio activity, negative = inhibition is 0%.
Consider `CC(=O)[O][Al][O]C(C)=O`, for which the Potency result in assay [1], in assay [2], in assay [3] and in assay [4] was “inactive” throughout. Also, the ratio activity, negative = inhibition in assay [5] was 0.413%.
For `O=C(O)[C@H]1C(=CCO)O[C@H]2CC(=O)N12`, the Potency entry in assay [1], in assay [2], in assay [3] and in assay [4] was “inactive” each time. In addition, in assay [5], the ratio activity, negative = inhibition was -34.7%.
For `CC[C@H]1OC(=O)[C@H](C)[C@@H](O[C@H]2C[C@@](C)(OC)[C@@H](O)[C@H](C)O2)C(C)[C@@H](O[C@@H]2O[C@H](C)C[C@H](N(C)C)[C@@H]2O)[C@](C)(OC)C[C@@H](C)C(=O)[C@H](C)[C@@H](O)[C@]1(C)O` (some centres undefined), the Potency entry in assay [1], in assay [2], in assay [3] and in assay [4] was “inactive” in each case. The ratio activity, negative = inhibition in assay [5] is 4.6%.
As to `CC(=O)c1ccc2c(c1)N(CCCN1CCN(CCO)CC1)c1ccccc1S2`, the values for the Potency in assay [1], in assay [3] and in assay [4] were 7.08 µM (active), 28.7 µM (active) and 16.1 µM (active), respectively. Besides, the Potency entry in assay [2] was “inactive”. For the same compound, the ratio activity, negative = inhibition in assay [5] was -15.1%.
The matching figures for `COc1cc2c(cc1OC)[C@@H](Cc1cc(OC)c(OC)c(OC)c1)[N+](C)(CCCOC(=O)CC/C=C/CCC(=O)OCCC[N+]1(C)CCc3cc(OC)c(OC)cc3[C@H]1Cc1cc(OC)c(OC)c(OC)c1)CC2` (some centres undefined): “inactive”, “inactive”, “inactive”, “inactive” and -5.32%.
The matching figures for `O=C(CCCN1CCN2CCCC2C1)c1ccc(F)cc1` (centres undefined): “inactive”, “inactive”, “inactive”, “inactive” and -6.15%.
The matching figures for `COC(=O)CC[C@H](N)C(=O)O`: “inactive”, “inactive”, “inactive”, “inactive” and -5.51%.
As to `Cc1cc(=O)c(C(=O)N[C@@H](C(=O)N[C@@H]2C(=O)N3C(C(=O)O)=C(CSc4nnnn4C)CS[C@H]23)c2ccc(O)cc2)c[nH]1`, the Potency entry in assay [1], in assay [2], in assay [3] and in assay [4] was “inactive” throughout. Further, the ratio activity, negative = inhibition in assay [5] is 0.254%.
On to `COc1ccc(/C=C/C(=O)O)cc1`, for which the Potency entry in assay [1], in assay [2], in assay [3] and in assay [4] was “inactive” in each case. Further, the ratio activity, negative = inhibition in assay [5] was 1.76%.
For `Cn1c(=O)c2c(ncn2CCOC(=O)C(C)(C)Oc2ccc(Cl)cc2)n(C)c1=O`, the Potency result in assay [1], in assay [2] and in assay [3] was “inactive” each time. Further, the Potency in assay [4] was 32.2 µM (active). In assay [5], the ratio activity, negative = inhibition is -5.21%.
`CC1CC(OC(=O)C(O)c2ccccc2)CC(C)(C)C1` (centres undefined): the Potency result in assay [1], in assay [2], in assay [3] and in assay [4] was “inactive” each time. Also, the ratio activity, negative = inhibition in assay [5] is -3.78%.
For the compound `CC(C)(COP(=O)(O)OP(=O)(O)OC[C@H]1O[C@@H](n2cnc3c(N)ncnc32)[C@H](O)[C@@H]1OP(=O)(O)O)C(O)C(=O)NCCC(=O)NCCS` (some centres undefined), the Potency entry in assay [1], in assay [2], in assay [3] and in assay [4] was “inactive” in each case. For the same compound, the ratio activity, negative = inhibition in assay [5] is 1.27%.
Turning to `Cc1ncc(COP(=O)(O)O)c(CN)c1O`, the Potency result in assay [1], in assay [2], in assay [3] and in assay [4] was “inactive” throughout. Also, the ratio activity, negative = inhibition in assay [5] is -0.583%.
For the compound `CCc1ncnc2cc(OC)c(OC)cc12`, the Potency result in assay [1], in assay [2], in assay [3] and in assay [4] was “inactive” throughout. In assay [5], the ratio activity, negative = inhibition was -3.22%.
For the compound `CCCC(CCC)C(=O)OC1C[C@H]2CC[C@@H](C1)[N+]2(C)C` (some centres undefined), the Potency entry in assay [1], in assay [2], in assay [3] and in assay [4] was “inactive” throughout. In addition, the ratio activity, negative = inhibition in assay [5] was 6.3%.
For the compound `O=C(O)CCC(=O)c1ccc(-c2ccccc2)cc1`, the Potency result in assay [1], in assay [3] and in assay [4] was “inactive” each time. For the same compound, in assay [2], the Potency is 4.36 µM (active). In addition, the ratio activity, negative = inhibition in assay [5] was 0.885% [at 17.1 µM].
On to `CCCCCCOC(=O)c1cccnc1`, for which the Potency result in assay [1], in assay [2], in assay [3] and in assay [4] was “inactive” throughout. Also, in assay [5], the ratio activity, negative = inhibition is 2.38%.
As to `O=C(CCCN1CCC(C(=O)c2ccc(F)cc2)CC1)c1ccc(F)cc1`, in assay [1], the Potency is 0.0891 µM (active). Further, the Potency entry in assay [2], in assay [3] and in assay [4] was “inactive” in each case. Moreover, the ratio activity, negative = inhibition in assay [5] is -12.9%.
